Test results from the supplement of paper PMC13380429.

Each molecule was assayed on Vero E6 infected with SARS-CoV-2 (assay: morphology score (similarity to uninfected cells); higher = more like uninfected cells). Conditions: 24 h.

How did the morphology score turn out when `COC(=O)C1=C(C)NC(C)=C(C(=O)OCCN2CCN(C(c3ccccc3)c3ccccc3)CC2)C1c1cccc([N+](=O)[O-])c1` (centres undefined) [manidipine] (10 µM) was run?
Its morphology score is 0.247.

For `CCN(CC)CCN(Cc1ccc(-c2ccc(C(F)(F)F)cc2)cc1)C(=O)Cn1c(SCc2ccc(F)cc2)nc(=O)c2c1CCC2` [darapladib] (0.833333 µM), which morphology score is on record?
The morphology score was -0.0453.

How did the morphology score turn out when `O=C1C[C@@H](c2ccc(O)cc2)Oc2cc(O)ccc21` (10 µM) was run?
The morphology score was 0.025.

Which morphology score does the source give for `Cc1cc(NC(=O)C2=C(O)c3ccccc3S(=O)(=O)N2C)no1` [isoxicam] (10 µM) here?
Its morphology score is -0.111.

What follows are molecules tested on Vero E6 infected with SARS-CoV-2 (assay: SARS-CoV-2 infection rate relative to infected DMSO; higher = more infection, active = 60 or less). Conditions: 24 h.

Which SARS-CoV-2 infection rate does the source give for `COc1cccc2cc(-c3nc([C@H]4CC[C@H](C(=O)O)CC4)n4ncnc(N)c34)[nH]c12` (0.833333 µM) here?
The SARS-CoV-2 infection rate was 112% (inactive).

How did the SARS-CoV-2 infection rate turn out when `CN1CCC(=C2c3ccccc3CCn3c(C=O)cnc32)CC1` [alcaftadine] (10 µM) was run?
The SARS-CoV-2 infection rate was 93.5% (inactive).

`c1ccc2c(c1)sc1ccccc12` [dibenzothiophene] (10 µM) was tested. Which SARS-CoV-2 infection rate did it give?
Its SARS-CoV-2 infection rate is 105% (inactive).

With `CC(C)c1nnc(-c2ccc(-c3ccccc3)nc2)n1-c1cccc2nonc12` (10 µM) as the molecule, how does the SARS-CoV-2 infection rate read?
The SARS-CoV-2 infection rate was 103% (inactive).

Which SARS-CoV-2 infection rate does the source give for `CCCc1nc(C)c2c(=O)nc(-c3cc(S(=O)(=O)N4CCN(CC)CC4)ccc3OCC)[nH]n12` [vardenafil] (10 µM) here?
The SARS-CoV-2 infection rate was 97.5% (inactive).

`Cc1cc(=O)n(-c2ccccc2)[nH]1` [N-demethylantipyrine] (10 µM) was tested. Which SARS-CoV-2 infection rate did it give?
The SARS-CoV-2 infection rate was 101% (inactive).

With `O=S1(=O)N[C@H]2CCCN2c2ccccc21` (10 µM) as the molecule, how does the SARS-CoV-2 infection rate read?
The SARS-CoV-2 infection rate was 104% (inactive).

`COc1cc(Br)c(S(=O)(=O)Nc2ccc(C(F)(F)F)c(O[C@@H]3CCN(C)C3)c2)cc1OC` (10 µM) was tested. Which SARS-CoV-2 infection rate did it give?
The SARS-CoV-2 infection rate was 104% (inactive).

Which SARS-CoV-2 infection rate does the source give for `Brc1ccc(NC2C3CC4CC(C3)CC2C4)cc1` (centres undefined) [bromantan] (10 µM) here?
The SARS-CoV-2 infection rate was 99.5% (inactive).

For `Cc1nnc(NS(=O)(=O)c2ccc(N)cc2)s1` [sulfamethizole] (10 µM), which SARS-CoV-2 infection rate is on record?
Its SARS-CoV-2 infection rate is 108% (inactive).

Which SARS-CoV-2 infection rate does the source give for `N#Cc1c(Oc2ccc(F)c(NC(=O)Cc3cccc(C(F)(F)F)c3)c2)ccc2nc(NC(=O)C3CC3)sc12` (10 µM) here?
The SARS-CoV-2 infection rate was 108% (inactive).

Which SARS-CoV-2 infection rate does the source give for `N=C(N)NCCSSCCNC(=N)N` [guanidinoethyldisulfide-bicarbonate] (10 µM) here?
Its SARS-CoV-2 infection rate is 107% (inactive).

Which SARS-CoV-2 infection rate does the source give for `Nc1cccc(CNC(=O)c2ccc(Oc3ccc(OCc4cccc(F)c4)cc3)nc2)c1` (10 µM) here?
Its SARS-CoV-2 infection rate is 119% (inactive).

How did the SARS-CoV-2 infection rate turn out when `CN(C)CCNc1nc2cc(O)ccc2c2c1C(=O)c1ccccc1-2` (10 µM) was run?
Its SARS-CoV-2 infection rate is 106% (inactive).

With `CC(C)(C)/[N+]([O-])=C/c1ccc(S(=O)(=O)O)cc1S(=O)(=O)O` (10 µM) as the molecule, how does the SARS-CoV-2 infection rate read?
The SARS-CoV-2 infection rate was 114% (inactive).

How did the SARS-CoV-2 infection rate turn out when `OC(CCCN1CCCCC1)(c1ccccc1)c1ccccc1` [diphenidol] (10 µM) was run?
The SARS-CoV-2 infection rate was 104% (inactive).

With `CCN1/C(=C/C(C)=O)Sc2ccc(OC)cc21` (10 µM) as the molecule, how does the SARS-CoV-2 infection rate read?
Its SARS-CoV-2 infection rate is 108% (inactive).

For `Cc1ccc(-n2sc(=O)n(Cc3ccc(F)cc3)c2=O)cc1` (10 µM), which SARS-CoV-2 infection rate is on record?
The SARS-CoV-2 infection rate was 96% (inactive).

How did the SARS-CoV-2 infection rate turn out when `Clc1ccc2nsnc2c1NC1=NCCN1` [tizanidine] (10 µM) was run?
The SARS-CoV-2 infection rate was 112% (inactive).

How did the SARS-CoV-2 infection rate turn out when `O=c1ccc2cc(O[C@@H]3O[C@H](CO)[C@@H](O)[C@H](O)[C@H]3O)c(O)cc2o1` [esculin] (10 µM) was run?
Its SARS-CoV-2 infection rate is 111% (inactive).

How did the SARS-CoV-2 infection rate turn out when `NP(N)(=O)NC(=O)c1ccc(F)cc1` [flurofamide] (10 µM) was run?
The SARS-CoV-2 infection rate was 94.5% (inactive).

With `COc1cc2c(NC3CCN(CC4CCCCC4)CC3)nc(N3CCCN(C(C)C)CC3)nc2cc1OCCCN1CCCCC1` (0.833333 µM) as the molecule, how does the SARS-CoV-2 infection rate read?
Its SARS-CoV-2 infection rate is 92% (inactive).

For `CS(=O)(=O)Nc1ccc(Cc2noc(-c3ccc4[nH]cc(CCN)c4c3)n2)cc1` (10 µM), which SARS-CoV-2 infection rate is on record?
The SARS-CoV-2 infection rate was 103% (inactive).

Which SARS-CoV-2 infection rate does the source give for `COc1cc(OC)c(C(=O)CCCN2CCCC2)c(OC)c1` [buflomedil] (10 µM) here?
Its SARS-CoV-2 infection rate is 102% (inactive).

Which SARS-CoV-2 infection rate does the source give for `CCCN1CCN(c2ccc(C(=O)NC3(C(=O)NCC#N)CCCCC3)cc2)CC1` [balicatib] (10 µM) here?
The SARS-CoV-2 infection rate was 46% (active).

Which SARS-CoV-2 infection rate does the source give for `c1ccc([C@@H]2C[C@H]2NC2CCNCC2)cc1` (10 µM) here?
The SARS-CoV-2 infection rate was 114% (inactive).

For `C[C@@H](NCCCc1cccc(C(F)(F)F)c1)c1cccc2ccccc12` [cinacalcet] (10 µM), which SARS-CoV-2 infection rate is on record?
The SARS-CoV-2 infection rate was 20% (active).

For `Cc1cc(/C=C2\SC(=O)N(c3ccccc3)C2=O)c(C)n1-c1cccnc1` (10 µM), which SARS-CoV-2 infection rate is on record?
The SARS-CoV-2 infection rate was 102% (inactive).

`COc1cc(C(=O)NCCCCCC(=O)O)cc(OC)c1OC` [capobenic-acid] (10 µM) was tested. Which SARS-CoV-2 infection rate did it give?
The SARS-CoV-2 infection rate was 108% (inactive).

With `Cc1cccc(C)c1OCC(C)N` (centres undefined) [mexiletine] (10 µM) as the molecule, how does the SARS-CoV-2 infection rate read?
Its SARS-CoV-2 infection rate is 112% (inactive).
